Assay outcomes (PubChem)
An excerpt weighted towards active compounds, which were near 1.1% of everything screened.
NPSR antagonist: blocks cAMP signaling of the human neuropeptide S receptor; CHO-NPSR cells, cAMP TR-FRET, antagonist mode; 1% of 220,000 active; Potency, µM (highest dose often 38.3 µM), usual class: inhibitors; Q6W5P4; AID 1461; further: nearly all actives have a fitted effect of over 50% in size
AT treatment: potential ataxia-telangiectasia treatment. AID 485349. Potency, µM (series often up to 57.5 µM), most hits filed as activators. 0.19% of 320,000 active. F2112 A-T fibroblasts, KAP-1 phosphorylation AlphaLISA; neocarzinostatin DNA damage 30 min before lysis; further: nearly all actives have a fitted effect of over 45% in size
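ATM-like activity read as KAP-1 phosphorylation via AlphaLISA donor/acceptor antibody pairs after lysis and 6 hr at 25C. Cells were ATM-null patient fibroblasts (F2112, hTERT), dosed 60 min, then exposed to the DSB inducer NCS for 30 min.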
HTT ATP protect: cytoprotection in Huntington HTT-Q103 PC12 cell model | AID 1471 | 0.14% of 230,000 active | PC12 HTT-Q103 induced, cytoprotection, ATP luminescence, 40 h | Potency, µM (top dose mostly 56.4 µM), actives largely listed as activators; further: nearly all actives have a fitted effect of over 45% in size
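Cells were plated at 1500 per well in phenol red-free DMEM with 5% equine and 5% calf serum. Tebufenozide (100 nM final) and compounds were added, then ATPlite reagent, and luminescence was read.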
mIDH1 inhibitor: inhibitors of human mutant IDH1 R132H; O75874; IDH1-R132H enzyme, NADPH consumption, diaphorase/resazurin fluorescence; Potency, µM (series often up to 76.6 µM), usual class: inhibitors; 0.093% of 390,000 active; further: nearly all actives have a fitted effect of over 65% in size
Target sequence (O75874 whole entry R132H, stated change not applied): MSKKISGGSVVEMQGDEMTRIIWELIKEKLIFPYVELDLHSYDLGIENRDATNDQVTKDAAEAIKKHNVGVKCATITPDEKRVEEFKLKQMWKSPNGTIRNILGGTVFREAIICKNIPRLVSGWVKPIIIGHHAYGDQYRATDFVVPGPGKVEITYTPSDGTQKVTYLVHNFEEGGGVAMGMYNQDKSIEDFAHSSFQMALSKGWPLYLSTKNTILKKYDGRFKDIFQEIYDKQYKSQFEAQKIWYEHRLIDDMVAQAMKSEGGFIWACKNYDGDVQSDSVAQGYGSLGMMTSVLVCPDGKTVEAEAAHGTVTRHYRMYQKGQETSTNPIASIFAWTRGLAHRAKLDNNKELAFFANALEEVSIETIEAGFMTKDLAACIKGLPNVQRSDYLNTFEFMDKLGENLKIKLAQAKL
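IDH1-R132H (0.5 ug/mL) preincubated 30 min with compound, then NADPH (0.016 mM) and alpha-KG (2 mM) added; 80 min at RT, pH 7.5. Remaining NADPH coupled via diaphorase/resazurin to fluorescence (540/590 nm); concentration-response curves normalized to no-enzyme control.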
HttQ103 aggreg: reduces HttQ103-GFP aggregates in PC12 cells; Potency, µM (doses to about 46.1 µM), actives largely listed as inhibitors; 1.1% of 220,000 active; PC12 HttQ103-GFP aggregates, Acumen cytometry, 40 h; further: nearly all actives have a fitted effect of over 60% in size
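Read-out: GFP aggregate count by laser scanning cytometer (488 nm excitation, 500-530 nm emission, 1–25 µm objects >6 SD above background). Cells: PC12, inducible HTTex1-Q103-GFP, 100 nM tebufenozide; compounds titrated.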
Resorufin autofl: autofluorescence interference, mutant IDH1 hit counter-screen; shares compounds with mIDH1 inhibitor; 750 tested, under 10 active; inhibition of signal, % at 51.2 µM; AID 623980; Resorufin detection reagent fluorescence interference, cell-free
IDH1 WT: selectivity of mutant IDH1 inhibitors: human wild-type IDH1 | shares compounds with mIDH1 inhibitor | Potency, µM (top dose mostly 115 µM), most hits filed as inhibitors | 9% of 750 active | WT IDH1 enzyme, NADPH diaphorase/resazurin fluorescence; further: nearly all actives have a fitted effect of over 55% in size
Target sequence (O75874 whole entry, looked up): as the sequence (O75874 whole entry R132H, stated change not applied) above, with H132R counted along it
mIDH1 confirm: inhibits human mutant IDH1 enzyme in cherrypick confirmation. 83% of 750 active. IDH1 R132H enzyme, NADPH diaphorase/resazurin fluorescence. Potency, µM (top dose mostly 76.6 µM), hits mostly inhibitors. shares compounds with mIDH1 inhibitor. AID 624002; further: nearly all actives have a fitted effect of over 50% in size
Each line names hits and unclear results; the compound was inactive in the other large screens (follow-up assays come after a bar, where shown). The call rests on the fitted dose curve; in most records, active means well fitted curve in the direction sought with a large enough effect; inconclusive means small, poorly fitted or top-dose-only effect, or another doubt; inactive means no such curve, though single readings can be large; an effect the other way counts as inactive or inconclusive.

Cc1ccc(N2C(=O)CCSC23C(=O)N(Cc2ccccc2)c2ccccc23)cc1 (configuration not stated)	mIDH1 inhibitor inconclusive (no result: NPSR antagonist, AT treatment, HTT ATP protect, HttQ103 aggreg) | Resorufin autofl inactive | IDH1 WT inactive | mIDH1 confirm 45µM
CCc1cc2c(=O)c(-c3cnn(-c4ccccc4)c3)c(C)oc2cc1OCC(=O)Nc1cccc(C)c1	NPSR antagonist inconclusive, HTT ATP protect inconclusive
Cc1ccc(C(=O)/C=C\C(=O)c2ccc(C)cc2)cc1	NPSR antagonist inconclusive, AT treatment inconclusive, HttQ103 aggreg inconclusive
CC1(OC(=O)C2CCCC2)C(=O)C=C2C=C(c3ccsc3)N(c3ccc(CO)cc3)C=C2C1=O (configuration not stated)	none (no result: NPSR antagonist, AT treatment, mIDH1 inhibitor, HttQ103 aggreg)
CC(=O)NC(c1ccc(Cl)cc1)c1ccc2cccnc2c1O (configuration not stated)	none (no result: NPSR antagonist, AT treatment, HTT ATP protect, HttQ103 aggreg)
COc1ccc(C(=O)c2oc3ccccc3c2NC(=O)c2nc(SC)ncc2Cl)cc1Cl	none (no result: NPSR antagonist, AT treatment, HTT ATP protect, HttQ103 aggreg)
COc1ccc(-c2coc3cc(O[C@@H]4O[C@@H](CO)[C@@H](O)[C@@H](O)[C@H]4O)cc(O)c3c2=O)cc1	none (no result: NPSR antagonist, AT treatment, mIDH1 inhibitor, HttQ103 aggreg)
Cc1ccc(C(C(=O)NC2CCCC2)N(C(=O)Cc2cccs2)c2ccc(C)c(C)c2)o1 (configuration not stated)	NPSR antagonist inconclusive, mIDH1 inhibitor 5.2µM, HttQ103 aggreg 20µM | Resorufin autofl inactive | IDH1 WT inactive | mIDH1 confirm 4.5µM
CN(C(=O)c1cccc(C(=O)N(C)c2ccccc2)c1)c1ccccc1	none (no result: NPSR antagonist, HTT ATP protect, HttQ103 aggreg)
Cn1c(=O)c(CCc2ccccc2)nc2cnc(N3CCNCC3)nc21	none (no result: NPSR antagonist, AT treatment, mIDH1 inhibitor, HttQ103 aggreg)
O=C(NC1CCCC1)C(c1ccc(F)cc1)N(C(=O)Cc1cccs1)c1ccc2c(c1)OCCO2 (configuration not stated)	mIDH1 inhibitor 10µM | Resorufin autofl inactive | IDH1 WT inactive | mIDH1 confirm 6.3µM
CCSc1sccc1C1C(C#N)=C(N)N(c2cccnc2)C2=C1C(=O)CC(C)(C)C2 (configuration not stated)	mIDH1 inhibitor 58µM | Resorufin autofl inactive | IDH1 WT inactive | mIDH1 confirm 28µM
CCCOc1ccc(C(=O)CCC(=O)OCC(=O)Nc2ccc(Oc3ccccc3)cc2)cc1	HttQ103 aggreg inconclusive (no result: mIDH1 inhibitor)
Cn1cccc1C(C(=O)NC1CCCCC1)N(C(=O)Cc1cccs1)c1ccc2c(c1)OCO2 (configuration not stated)	mIDH1 inhibitor inconclusive | Resorufin autofl inactive | IDH1 WT inactive | mIDH1 confirm 11µM
CNCCCOc1ccc(Cl)cc1C(C)(C)C	none
CC1(C)CC(=O)C2=C(C1)NC1=C(C(=O)c3ccccc31)C2c1cc([N+](=O)[O-])ccc1O (configuration not stated)	mIDH1 inhibitor inconclusive | Resorufin autofl inactive | IDH1 WT inactive | mIDH1 confirm 32µM
O=C(C1CC1)N1CCC(c2nc(-c3ccc(S(=O)(=O)NCC4CCCO4)cc3)no2)CC1 (configuration not stated)	HttQ103 aggreg inconclusive
COc1ccc(N(C(=O)Cn2cnc3ccccc32)C(C(=O)NC2CCCCC2)c2ccccc2)cc1 (configuration not stated)	mIDH1 inhibitor 9.3µM | Resorufin autofl inactive | IDH1 WT inactive | mIDH1 confirm 2.8µM
COC(=O)CSc1nc(C)cc(C(F)(F)F)c1C#N	none
COc1ccc(N(C(=O)Cc2cccs2)C(C(=O)NC2CCCCC2)c2cccn2C)cc1 (configuration not stated)	mIDH1 inhibitor inconclusive | Resorufin autofl inactive | IDH1 WT inactive | mIDH1 confirm 40µM
